{
  "source": "PubChem BioAssay (EPA / NIEHS)",
  "note": "Inconclusive results are not listed. The source made the active and inactive calls. The calls were made as follows: active = hit-call score of the fitted dose curve at least 0.9, where 1 is the maximum; inconclusive = response in the unintended direction; inactive = score below 0.9.",
  "data": [
    {"target": "Peroxisome proliferator-activated receptor gamma (Homo sapiens) (UniProt P37231)", "sequence (P37231 whole entry, looked up)": "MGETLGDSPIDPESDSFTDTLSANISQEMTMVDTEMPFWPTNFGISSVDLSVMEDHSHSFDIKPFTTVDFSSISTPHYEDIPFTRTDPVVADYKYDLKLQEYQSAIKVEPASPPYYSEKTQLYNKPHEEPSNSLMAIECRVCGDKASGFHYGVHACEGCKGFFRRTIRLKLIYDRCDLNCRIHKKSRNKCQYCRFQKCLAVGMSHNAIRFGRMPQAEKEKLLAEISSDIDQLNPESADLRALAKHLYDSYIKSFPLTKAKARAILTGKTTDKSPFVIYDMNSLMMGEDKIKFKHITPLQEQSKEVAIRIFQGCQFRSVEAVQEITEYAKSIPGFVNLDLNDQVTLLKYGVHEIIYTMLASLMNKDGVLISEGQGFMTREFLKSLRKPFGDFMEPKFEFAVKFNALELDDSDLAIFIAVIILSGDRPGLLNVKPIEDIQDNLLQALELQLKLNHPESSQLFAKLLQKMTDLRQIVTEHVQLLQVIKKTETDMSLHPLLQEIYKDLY", "experiment": "ATG_PPARg_TRANS: Attagene TRANS-FACTORIAL HepG2 Assay for human Peroxisome Proliferator-activated Receptor-gamma (PPARg) (AID 2283007)", "method": "ATG_TRANS is a cell-based, multiplexed-readout assay that uses HepG2, a human liver cell line, with measurements taken at 24 hours after chemical dosing in a 24-well plate.ATG_PPARg_TRANS is one of 30 assay component(s) measured or calculated from the ATG_TRANS assay. It is designed to make measurements of mRNA induction, a form of inducible reporter, as detected with fluorescence intensity signals by Reverse transcription polymerase chain reaction (RT-PCR) and Capillary electrophoresis technology.Data from the assay component ATG_PPARg_TRANS was analyzed into 1 assay endpoint. This assay endpoint, ATG_PPARg_TRANS, was analyzed in the positive analysis fitting direction relative to DMSO as the negative control and baseline of activity. Using a type of inducible reporter, measures of mRNA for gain-of-signal activity can be used to understand the reporter gene at the transcription factor-level as they relate to the gene PPARG. Furthermore, this assay endpoint can be referred to as a primary readout, because this assay has produced multiple assay endpoints where this one serves a reporter gene function. To generalize the intended target to other relatable targets, this assay endpoint is annotated to the nuclear receptor intended target family, where the subfamily is non-steroidal.\nHuman liver HepG2 cells are transiently transfected with multiple reporter transcription units (MRTUs) in 6-well plates using FuGene 6 reagent (Roche; 3 ml FuGene/1 mg DNA). The MRTU constructs are regulated by a cis-regulating element (promoter). […] A major difference between the CIS and TRANS system is that in CIS activities of endogenous TFs are measured, whereas the TRANS assay evaluates changes in activities of exogenous, chimeric NR-Gal4 proteins. […] At the end of 24 hour incubation, total RNA was isolated using TriZol reagent (Invitrogen). The isolated RNA is then reverse-transcribed using oligo(dT) primer and Mo-MLV reverse transcriptase (Invitrogen) with DNAse I (Ambion) treatment for 30 min. The one-tenth of the produced cDNA was amplified by PCR using Taq DNA polymerase (Invitrogen) and two reporter sequence-specific primers. The PCR products were fluorescently labeled by primer extension with 6-arboxyfluorescein (6-FAM) 5'-labeled reporter sequence-specific primer (2 min at 95 C, 20 s at 68 C and 10 min at 72 C) and these products were digested with 5U of HpaI (New England Biolabs) for 2h at 37 C. The fragments were purified using Qiaquick PCR columns (Qiagen), analyzed on an ABI 3130xL genetic analyzer (Applied Biosystems) with peak positions identified by using a set of X-rhodamine (ROX)-labeled MapMarker1000 molecular weight standards (BioVentures). The raw capillary electrophoresis data was processed using Attagraph software (Attagene).", "values": [
      {"smiles": "O=C(OCCCCCOC(=O)c1ccccc1)c1ccccc1", "outcome": "inactive"},
      {"smiles": "C1CCC(SSC2CCCCC2)CC1", "outcome": "inactive"},
      {"smiles": "CNCc1cc(F)ccc1Oc1ccc(Cl)c(Cl)c1", "outcome": "inactive"},
      {"smiles": "CN[C@H]1CC[C@@H](c2ccc(Cl)c(Cl)c2)c2ccc(S(N)(=O)=O)cc21", "outcome": "inactive"},
      {"smiles": "COc1cc(/C=C/C(=O)CC(=O)/C=C/c2ccc(O)c(OC)c2)ccc1O", "AC50": "8 µM (active)"},
      {"smiles": "CN1CCN(Cc2cc(-c3ccc4[nH]c(=O)oc4c3)co2)[C@@H](c2ccc(F)cc2)C1", "AC50": "42.4 µM (active)"},
      {"smiles": "CC(=O)OCCOCCOCCOC(C)=O", "outcome": "inactive"},
      {"smiles": "CCCCCCCCCCCCCCCCCC(=O)O", "outcome": "inactive"},
      {"smiles": "CNC(=O)[C@H]1O[C@@H](n2cnc3c(NCc4cc(Cl)ccc4OCc4cc(C)no4)ncnc32)[C@H](O)[C@@H]1N", "outcome": "inactive"},
      {"smiles": "CCOC(=O)C(C)(C)Oc1ccc(Cl)cc1", "outcome": "inactive"},
      {"smiles": "Cc1ccc(Cl)cc1", "outcome": "inactive"},
      {"smiles": "CCOc1ccc2c(c1)C(C)=CC(C)(C)N2", "AC50": "28.7 µM (active)"},
      {"smiles": "COc1ccc(C)cc1N", "outcome": "inactive"},
      {"smiles": "CCCCOC(=O)CCCCCCCCC(=O)OCCCC", "outcome": "inactive"},
      {"smiles": "O=[N+]([O-])C(CO)(CO)CO", "outcome": "inactive"},
      {"smiles": "COCCOC[C@H](CC1(C(=O)NC2CCC(C(=O)O)CC2)CCCC1)C(=O)Oc1ccc2c(c1)CCC2", "note": "(stereo not given in full)", "outcome": "inactive"},
      {"smiles": "Nc1ccc2c(c1)C(=O)c1ccccc1C2=O", "AC50": "21 µM (active)"},
      {"smiles": "Nc1ccccc1N", "outcome": "inactive"},
      {"smiles": "Cc1ccc2ncccc2c1", "outcome": "inactive"},
      {"smiles": "COc1ccc(S(=O)(=O)N2C(=O)[C@@](c3ccccc3OC)(N3C[C@H](O)C[C@H]3C(=O)N(C)C)c3cc(Cl)ccc32)c(OC)c1", "outcome": "inactive"},
      {"smiles": "CCNc1cccc(C)c1", "outcome": "inactive"},
      {"smiles": "Cc1ccc(C(C)C)c(O)c1", "outcome": "inactive"},
      {"smiles": "COc1cc(S(=O)(=O)O)c(C)cc1N=Nc1c(O)ccc2cc(S(=O)(=O)O)ccc12", "outcome": "inactive"},
      {"smiles": "Cc1c(C(=O)O)c(O)cc2c1C(=O)c1c(O)c([C@@H]3O[C@H](CO)[C@@H](O)[C@H](O)[C@H]3O)c(O)c(O)c1C2=O", "outcome": "inactive"},
      {"smiles": "Cc1cccc([N+](=O)[O-])c1C", "outcome": "inactive"},
      {"smiles": "C[C@]12C=CC(=O)C=C1CC[C@@H]1[C@@H]2C(=O)C[C@@]2(C)[C@H]1CC[C@]2(O)C(=O)CO", "outcome": "inactive"},
      {"smiles": "NC(=O)Cn1c(=O)cc(CCN2CCN(c3nccc4sccc34)CC2)c2ccc(F)cc21", "outcome": "inactive"},
      {"smiles": "Cc1ccc(C)c(O)c1C", "outcome": "inactive"},
      {"smiles": "CCCCCCCCCCCCCO", "outcome": "inactive"},
      {"smiles": "O=C(N[C@@H](Cc1ccccc1)[C@@H](O)C(=O)N1C[C@@H](O)[C@@H](O)C1)c1cc2cc(Cl)ccc2[nH]1", "outcome": "inactive"},
      {"smiles": "CC(C)(C)c1cc(O)c(C(C)(C)C)cc1O", "AC50": "38.7 µM (active)"},
      {"smiles": "NS(=O)(=O)c1cc2c(cc1Cl)NCNS2(=O)=O", "outcome": "inactive"},
      {"smiles": "Nc1ccc(S(=O)(=O)c2ccc(N)cc2)cc1", "outcome": "inactive"},
      {"smiles": "CC(C)c1ccc(C(=O)N=C(N)N)cc1S(C)(=O)=O", "outcome": "inactive"},
      {"smiles": "Cc1oc(-c2ccccc2)nc1CCOc1cccc2c1ccn2CCC(=O)O", "AC50": "0.0142 µM (active)"},
      {"smiles": "CCCCCCCC=O", "AC50": "100 µM (active)"},
      {"smiles": "Oc1ccc2ccccc2c1N=Nc1ccccc1", "AC50": "3.87 µM (active)"},
      {"smiles": "CCCCCCOCCO", "outcome": "inactive"},
      {"smiles": "Oc1ccc2c(c1)OC[C@@H](N1CCC(O)(c3ccc(F)cc3)CC1)[C@H]2O", "AC50": "16.5 µM (active)"},
      {"smiles": "CCCCCCCCCCO", "AC50": "41.1 µM (active)"}
    ]}
  ]
}
